High-throughput results (PubChem BioAssay)
An excerpt weighted towards active compounds, which were near 9.2% of everything screened.
ELG1 genotoxic – qHTS screen for small molecules that induce genotoxicity in human embryonic kidney (HEK293T) cells expressing luciferase-tagged ELG1; HEK293T ELG1-luciferase reporter, luminescence, 16 h; Potency, µM (top dose mostly 46 µM), for the others: top-dose activity change, positive = activation, hits mostly activators; actives 1.3% (n = 330,000); AID 504466, 2011; further: % of control where 0% means no effect; nearly all actives have a fitted effect of over 60% in size
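Screening used a luciferase reporter fused to human ELG1 in HEK293T cells. Luminescence was read on a CCD plate imager after 16 hr exposure and 30 min ONE-Glo incubation.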
Rab9 prom act – qHTS Assay for Rab9 Promoter Activators; Huh7 Rab9 promoter-luciferase reporter, luminescence, 24 h; Potency, µM (top dose mostly 9.22 µM), without a hit: at the top dose activation, negative = inhibition, actives largely listed as activators; actives 2.8% (n = 320,000); AID 485297, 2010; further: % of control where 0% means no effect; nearly all actives have a fitted effect of over 60% in size
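Using Huh7 cells stably transfected with Rab9 promoter–luciferase, compounds were incubated 24 h at 37 °C, 5% CO2; luciferase luminescence was read 10 min after reagent addition.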
SMN2 splice up – qHTS Assay for Enhancers of SMN2 Splice Variant Expression | HEK293 SMN2-luciferase splicing reporter, luminescence, 30-36 h | Potency, µM (top dose mostly 46.1 µM), inactives show top-dose activity change, positive = activation, most hits filed as activators | actives 2.8% (n = 210,000) | AID 1458, 2008; further: % of control where 0% means no effect; nearly all actives have a fitted effect of over 55% in size
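qHTS luciferase splicing reporter: luminescence rises when SMN2 exon 7 is included in transfected HEK293 cells. Compound exposure lasted 30-36 h at 37C, with 4.5 mM final sodium butyrate as control, followed by a ONE-Glo read.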
NPC1 promoter act – qHTS Assay for NPC1 Promoter Activators; actives 2.4% (n = 320,000); Huh7 NPC1 promoter luciferase reporter, 24 h; Potency, µM (doses to about 9.22 µM), for the others: top-dose activation, actives largely listed as activators; AID 485313, 2010; further: % of control where 0% means no effect; nearly all actives have a fitted effect of over 60% in size
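Huh7 cells stably carrying NPC1 promoter–luciferase, plated in Opti-MEM with 10% FBS for 2 h, were exposed to compound in DMSO for 24 h at 37 °C; luciferase reagent was added for 10 min and luminescence read.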
ELG1 repair inh – qHTS screen for small molecules that inhibit ELG1-dependent DNA repair in human embryonic kidney (HEK293T) cells expressing luciferase-tagged ELG1 | HEK293T ELG1-luciferase reporter, luminescence, 16 h; DNA damage induced by 5-fluorouridine | Potency, µM (series often up to 46.1 µM), without a hit: at the highest dose activity change, negative = inhibition, usual class: inhibitors | actives 2.3% (n = 330,000); further: on the % scale 0 is the no-effect control and ±100 the full control effect; nearly all actives have a fitted effect of over 55% in size
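Reporter activity after DNA damage by 5-fluorouridine is monitored. Compound-treated cells incubate 16 hr at 37 °C, then ONE-Glo is added for 30 min before luminescence reading.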
FLuc counter – qHTS profiling assay for firefly luciferase inhibitor/activator using purifed enzyme and Km concentrations of substrates (counterscreen for miR-21 project); purified FLuc, Km substrates, luminescence inhibition; Potency, µM (highest dose often 57.5 µM), for inactives: top-dose activity change, negative = inhibition, most hits filed as inhibitors; actives 6.9% (n = 360,000); AID 588342, 2011;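 further: plate controls were vehicle for no effect and reference inhibitor for full effect; nearly all actives have a fitted effect of over 55% in size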
Target sequence (P08659 whole entry, looked up): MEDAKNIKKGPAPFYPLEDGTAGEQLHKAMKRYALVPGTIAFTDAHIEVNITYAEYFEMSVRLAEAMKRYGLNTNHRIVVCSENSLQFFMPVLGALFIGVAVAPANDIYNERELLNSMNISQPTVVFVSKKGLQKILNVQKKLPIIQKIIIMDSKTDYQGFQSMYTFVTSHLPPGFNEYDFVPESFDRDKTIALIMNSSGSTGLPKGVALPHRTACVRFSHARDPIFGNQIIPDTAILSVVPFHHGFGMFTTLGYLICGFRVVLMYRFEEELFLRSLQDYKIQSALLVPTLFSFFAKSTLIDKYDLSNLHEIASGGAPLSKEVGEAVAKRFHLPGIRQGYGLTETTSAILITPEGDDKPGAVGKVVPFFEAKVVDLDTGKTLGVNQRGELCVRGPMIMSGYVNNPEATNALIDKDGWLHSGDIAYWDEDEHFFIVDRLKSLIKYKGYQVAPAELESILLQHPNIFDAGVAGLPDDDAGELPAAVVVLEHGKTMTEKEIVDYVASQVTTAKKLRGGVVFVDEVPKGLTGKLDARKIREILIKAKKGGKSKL
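Purified P. pyralis luciferase (10nM final) with 10uM D-luciferin and 10uM ATP (Km levels) in 50mM Tris acetate pH 7.5, 10mM Mg acetate, 0.01% Tween-20, 0.05% BSA; qHTS 6-point titration, ~60 µM downward; luminescence read.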
* marks the source's active call; other numbers are inactive results; ? = inconclusive; · = not tested or not shown. The call rests on the fitted dose curve; in most records, active means well fitted curve in the direction sought with a large enough effect; inconclusive means small, poorly fitted or top-dose-only effect, or another doubt; inactive means no such curve, though single readings can be large; an effect the other way counts as inactive or inconclusive. Potency means the concentration at half of the fitted maximal effect.

SMILES	ELG1 genotoxic	Rab9 prom act	SMN2 splice up	NPC1 promoter act	ELG1 repair inh	FLuc counter
CCOc1ccc(CCNC(=O)C2CCN(C(=O)N3CC(CC)Oc4ccccc43)CC2)cc1 (configuration not stated)	·	·	·	·	·	-10%
O=C(Nc1ccc(Cl)cc1)OCc1cc(-c2ccccc2Cl)on1	0%	-13%	0%	-3%	4%	0%
COCCN1CCN(C(=O)c2cc(COc3cc(C)ccc3C)on2)CC1	?	2.2µM*	·	?	?	13µM*
CN(C)S(=O)(=O)c1cccc(NC(=S)N/N=C/c2ccco2)c1	-2%	1%	·	2%	-6%	?
Cc1ccc(C(C)NC(=O)Cc2cccs2)c(C)c1 (configuration not stated)	-5%	-2%	·	6%	1%	0%
CN(CC(=O)Nc1cccc([N+](=O)[O-])c1)S(=O)(=O)c1ccccc1	-2%	-7%	-4%	0%	0%	2%
CCN(CC)c1ccc(NC(=O)c2cc3c(OC)cccc3[nH]2)cc1	-1%	5%	·	-3%	-2%	7.6µM*
CCCc1cc(=O)n2[nH]c(-c3ccc(Br)cc3)cc2n1	17%	3.5µM*	11µM*	?	?	?
Cc1ccc(C(=O)Nc2cccc(-c3ccc(N4CCOCC4)nn3)c2)cc1	1%	3.5µM*	·	2.5µM*	?	1.3µM*
CCN(CC)c1sc(S(=O)(=O)c2ccccc2)nc1S(=O)(=O)c1ccc(C)cc1	·	·	4%	·	·	-2%
COc1ccc(-c2ccc(-c3noc(-c4ccco4)n3)c(OC)n2)cc1	17%	?	?	25%	?	-14%
O=C(NCc1ccc2c(c1)OCO2)c1cc(-c2ccncc2)nc2ccccc12	-6%	1%	·	0%	?	?
Cc1cc(O)c(C(=O)Nc2cccc(Cl)c2)c(=O)n1C	10µM*	2.5µM*	·	2.2µM*	?	3.4µM*
O=C(c1ccco1)N1CCN(C(=S)Nc2ccccc2C(F)(F)F)CC1	-12%	1%	·	1%	21µM*	-1%
O=C(c1cnc(N2CCOCC2)c2ccccc12)N1CCN(c2ccccc2)CC1	·	·	·	·	·	0%
CCOC(=O)C1CCN(S(=O)(=O)c2cc(C(=O)N3CCCCC3)ccc2OC)CC1	-17%	4%	·	-2%	-13%	2%
Cc1cc(C)n(-c2ccc(C(=O)Nc3nnc(C)s3)cc2)n1	?	?	2%	13%	?	13µM*
O=c1oc(-c2ccccc2F)nc2scc(-c3ccccc3)c12	?	?	·	18%	?	4.8µM*
CCN(CC)c1ccc(NC(=O)c2ccco2)cc1	1.8µM*	?	3.2µM*	1.6µM*	?	3µM*
COc1ccc(/C=C2\Oc3cc(OCC(=O)N4CCC[C@H]4C(=O)O)ccc3C2=O)c(OC)c1	-2%	-2%	·	0%	26%	12µM*
COc1ccccc1NC(=S)Nc1ccccn1	-2%	-2%	?	-1%	6%	?
COc1ccccc1NC(=O)c1ccc(NC(=O)c2ccc(=O)[nH]c2)cc1	4%	2%	·	0%	-3%	-11%
Cc1nnc2ccc(-c3cccc(NS(C)(=O)=O)c3)nn12	?	2%	?	-1%	?	-4%
Cc1nnc(SCC(=O)Nc2sccc2C#N)s1	19%	0%	·	3%	2%	-18%
